Measured values as given in ChEMBL document CHEMBL2218924, “A broad activity screen in support of a chemogenomic map for kinase signalling research and drug discovery” (Biochem J, 2013).

What was measured:
[1] = target: Serine/threonine-protein kinase MRCK beta (Homo sapiens) (UniProt Q9Y5S2); conditions: at 1 µM
[2] = target: Serine/threonine-protein kinase MRCK beta (Homo sapiens) (UniProt Q9Y5S2); conditions: at 10 µM
[3] = target: Ribosomal protein S6 kinase alpha-5 (Homo sapiens) (UniProt O75582); conditions: at 1 µM
Chain of Ribosomal protein S6 kinase alpha-5 (Homo sapiens) (O75582 whole entry, looked up): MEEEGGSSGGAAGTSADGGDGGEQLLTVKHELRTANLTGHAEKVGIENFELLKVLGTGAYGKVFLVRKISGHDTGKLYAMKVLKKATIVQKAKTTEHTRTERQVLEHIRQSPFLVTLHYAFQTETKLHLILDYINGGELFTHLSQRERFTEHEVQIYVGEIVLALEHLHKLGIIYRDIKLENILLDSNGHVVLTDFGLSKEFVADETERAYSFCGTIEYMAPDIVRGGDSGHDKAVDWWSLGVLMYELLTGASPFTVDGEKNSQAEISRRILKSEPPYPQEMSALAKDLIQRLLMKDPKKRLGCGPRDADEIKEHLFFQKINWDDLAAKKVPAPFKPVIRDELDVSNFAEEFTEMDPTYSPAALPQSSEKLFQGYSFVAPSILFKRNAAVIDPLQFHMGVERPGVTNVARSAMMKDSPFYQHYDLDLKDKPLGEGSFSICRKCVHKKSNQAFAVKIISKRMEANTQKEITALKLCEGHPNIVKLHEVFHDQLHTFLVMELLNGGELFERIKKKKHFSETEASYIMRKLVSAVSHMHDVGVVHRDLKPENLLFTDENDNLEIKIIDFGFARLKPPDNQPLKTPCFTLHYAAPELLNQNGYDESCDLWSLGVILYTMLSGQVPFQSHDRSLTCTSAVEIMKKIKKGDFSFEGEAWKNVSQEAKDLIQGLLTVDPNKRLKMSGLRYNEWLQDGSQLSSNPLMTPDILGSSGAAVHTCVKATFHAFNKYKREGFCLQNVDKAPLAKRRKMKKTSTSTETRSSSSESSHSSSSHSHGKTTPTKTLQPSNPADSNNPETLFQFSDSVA

[4] = target: Ribosomal protein S6 kinase alpha-5 (Homo sapiens) (UniProt O75582); conditions: at 10 µM
[5] = target: Ribosomal protein S6 kinase alpha-4 (Homo sapiens) (UniProt O75676); conditions: at 1 µM
Chain of Ribosomal protein S6 kinase alpha-4 (Homo sapiens) (O75676 whole entry, looked up): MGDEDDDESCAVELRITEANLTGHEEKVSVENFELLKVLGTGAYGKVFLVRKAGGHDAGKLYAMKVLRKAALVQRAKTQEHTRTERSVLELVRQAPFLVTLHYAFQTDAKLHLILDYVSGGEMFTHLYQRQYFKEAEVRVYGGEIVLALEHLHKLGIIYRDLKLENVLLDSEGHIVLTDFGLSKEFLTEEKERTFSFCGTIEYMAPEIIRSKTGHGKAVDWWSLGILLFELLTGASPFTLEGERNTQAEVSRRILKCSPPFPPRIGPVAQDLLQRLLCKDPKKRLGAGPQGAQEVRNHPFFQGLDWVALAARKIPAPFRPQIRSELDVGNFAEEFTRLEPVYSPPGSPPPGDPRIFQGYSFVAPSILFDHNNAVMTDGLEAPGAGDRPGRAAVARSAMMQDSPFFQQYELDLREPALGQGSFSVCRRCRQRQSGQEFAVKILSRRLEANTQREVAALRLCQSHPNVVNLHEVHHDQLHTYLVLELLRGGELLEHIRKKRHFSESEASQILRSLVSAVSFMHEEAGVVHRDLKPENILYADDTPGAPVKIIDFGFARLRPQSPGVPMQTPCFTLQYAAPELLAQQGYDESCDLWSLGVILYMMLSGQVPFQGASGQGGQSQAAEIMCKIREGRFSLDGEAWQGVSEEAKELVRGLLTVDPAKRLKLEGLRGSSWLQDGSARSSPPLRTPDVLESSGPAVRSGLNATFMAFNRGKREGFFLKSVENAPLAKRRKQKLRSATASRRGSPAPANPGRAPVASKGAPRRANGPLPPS

[6] = target: Ribosomal protein S6 kinase alpha-4 (Homo sapiens) (UniProt O75676); conditions: at 10 µM
[7] = target: SRSF protein kinase 3 (Homo sapiens) (UniProt Q9UPE1); conditions: at 1 µM
Chain of SRSF protein kinase 3 (Homo sapiens) (Q9UPE1 whole entry): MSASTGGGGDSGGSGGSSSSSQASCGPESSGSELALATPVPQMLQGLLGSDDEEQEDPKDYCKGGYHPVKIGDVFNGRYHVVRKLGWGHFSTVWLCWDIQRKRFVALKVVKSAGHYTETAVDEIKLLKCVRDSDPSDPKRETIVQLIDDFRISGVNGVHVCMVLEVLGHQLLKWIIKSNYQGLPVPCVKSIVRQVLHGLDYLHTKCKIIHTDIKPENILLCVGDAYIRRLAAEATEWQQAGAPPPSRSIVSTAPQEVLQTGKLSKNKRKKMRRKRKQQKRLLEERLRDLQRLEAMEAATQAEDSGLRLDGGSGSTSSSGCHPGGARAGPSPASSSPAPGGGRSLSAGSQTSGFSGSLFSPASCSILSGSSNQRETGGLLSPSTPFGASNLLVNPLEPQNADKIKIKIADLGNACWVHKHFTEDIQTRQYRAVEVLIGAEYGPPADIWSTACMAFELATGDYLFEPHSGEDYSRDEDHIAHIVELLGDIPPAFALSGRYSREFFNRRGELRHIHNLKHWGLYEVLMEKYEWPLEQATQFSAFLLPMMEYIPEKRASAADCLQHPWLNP

[8] = target: SRSF protein kinase 3 (Homo sapiens) (UniProt Q9UPE1); conditions: at 10 µM
[9] = target: T1, Serine/threonine-protein kinase 4 (Homo sapiens) (UniProt Q13043); conditions: at 1 µM
T1 sequence (whole entry): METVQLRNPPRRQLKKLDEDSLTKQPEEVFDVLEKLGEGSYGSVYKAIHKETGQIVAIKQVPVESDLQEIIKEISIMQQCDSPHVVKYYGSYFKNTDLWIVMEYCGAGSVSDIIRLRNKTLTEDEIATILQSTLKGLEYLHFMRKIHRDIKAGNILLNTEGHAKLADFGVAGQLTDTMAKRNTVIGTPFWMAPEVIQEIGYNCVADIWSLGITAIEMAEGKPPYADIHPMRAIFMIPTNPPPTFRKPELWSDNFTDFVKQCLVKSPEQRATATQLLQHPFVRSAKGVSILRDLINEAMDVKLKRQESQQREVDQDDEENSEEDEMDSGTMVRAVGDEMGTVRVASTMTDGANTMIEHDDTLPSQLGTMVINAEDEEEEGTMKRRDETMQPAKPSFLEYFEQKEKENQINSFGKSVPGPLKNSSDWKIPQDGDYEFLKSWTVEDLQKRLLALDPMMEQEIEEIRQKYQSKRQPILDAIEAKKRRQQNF

[10] = target: T1, Serine/threonine-protein kinase 4 (Homo sapiens); conditions: at 10 µM

Chain of Serine/threonine-protein kinase MRCK beta (Homo sapiens) (Q9Y5S2 whole entry): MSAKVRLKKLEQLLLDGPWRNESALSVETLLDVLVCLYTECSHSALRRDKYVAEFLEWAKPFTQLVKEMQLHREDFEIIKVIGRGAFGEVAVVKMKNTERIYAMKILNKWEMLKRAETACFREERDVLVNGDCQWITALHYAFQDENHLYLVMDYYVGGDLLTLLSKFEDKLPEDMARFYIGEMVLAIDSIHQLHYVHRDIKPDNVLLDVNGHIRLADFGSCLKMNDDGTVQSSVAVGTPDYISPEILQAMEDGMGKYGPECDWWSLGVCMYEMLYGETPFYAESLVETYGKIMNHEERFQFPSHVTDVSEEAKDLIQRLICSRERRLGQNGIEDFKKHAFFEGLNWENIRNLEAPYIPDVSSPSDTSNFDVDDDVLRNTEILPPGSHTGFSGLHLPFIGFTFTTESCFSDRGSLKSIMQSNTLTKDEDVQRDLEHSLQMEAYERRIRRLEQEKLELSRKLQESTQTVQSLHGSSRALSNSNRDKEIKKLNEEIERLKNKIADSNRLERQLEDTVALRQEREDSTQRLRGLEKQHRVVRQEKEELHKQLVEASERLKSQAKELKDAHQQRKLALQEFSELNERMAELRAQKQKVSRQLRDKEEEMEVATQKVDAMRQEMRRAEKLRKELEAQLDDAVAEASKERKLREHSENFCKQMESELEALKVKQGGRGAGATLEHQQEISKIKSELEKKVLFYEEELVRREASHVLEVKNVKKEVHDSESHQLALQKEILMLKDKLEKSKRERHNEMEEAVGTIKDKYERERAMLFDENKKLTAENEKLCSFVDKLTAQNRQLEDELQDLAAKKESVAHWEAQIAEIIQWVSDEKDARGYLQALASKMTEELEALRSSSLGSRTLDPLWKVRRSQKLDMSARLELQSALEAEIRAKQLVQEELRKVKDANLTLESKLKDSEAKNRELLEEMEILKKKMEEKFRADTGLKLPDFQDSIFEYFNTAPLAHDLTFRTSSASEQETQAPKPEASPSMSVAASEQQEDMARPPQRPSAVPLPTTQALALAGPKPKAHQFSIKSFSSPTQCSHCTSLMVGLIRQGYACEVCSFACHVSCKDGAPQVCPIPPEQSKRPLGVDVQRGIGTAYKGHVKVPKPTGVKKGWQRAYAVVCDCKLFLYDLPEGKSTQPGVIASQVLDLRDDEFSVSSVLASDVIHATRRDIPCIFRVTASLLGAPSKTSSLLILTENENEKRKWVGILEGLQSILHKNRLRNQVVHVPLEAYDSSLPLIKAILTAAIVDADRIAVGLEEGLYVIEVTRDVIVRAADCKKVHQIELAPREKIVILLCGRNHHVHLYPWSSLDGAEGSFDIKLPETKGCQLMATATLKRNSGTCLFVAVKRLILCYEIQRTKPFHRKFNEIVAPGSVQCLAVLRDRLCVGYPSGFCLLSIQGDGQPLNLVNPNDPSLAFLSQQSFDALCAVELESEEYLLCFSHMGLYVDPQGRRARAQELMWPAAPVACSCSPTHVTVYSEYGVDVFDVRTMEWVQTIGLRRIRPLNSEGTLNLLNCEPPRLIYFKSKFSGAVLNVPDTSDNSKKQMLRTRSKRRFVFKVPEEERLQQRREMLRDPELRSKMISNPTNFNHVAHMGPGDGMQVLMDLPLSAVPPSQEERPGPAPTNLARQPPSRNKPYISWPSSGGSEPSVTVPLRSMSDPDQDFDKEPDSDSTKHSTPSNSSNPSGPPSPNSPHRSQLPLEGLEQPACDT

Structure (SMILES) | residual activity [1] | residual activity [2] | residual activity [3] | residual activity [4] | residual activity [5] | residual activity [6] | residual activity [7] | residual activity [8] | residual activity [9] | residual activity [10]
C[C@@H](N)[C@H]1CC[C@H](C(=O)Nc2ccncc2)CC1 | 95% | 69% | 90% | 50% | 82% | 58% | 96% | 98% | 105% | 79%
N#CC(C#N)=C(N)/C(C#N)=C/c1ccc(O)cc1 | 96% | 84% | 122% | 92% | 91% | 85% | 119% | 82% |  | 
CO[C@@H]1[C@H](N(C)C(=O)c2ccccc2)C[C@H]2O[C@]1(C)n1c3ccccc3c3c4c(c5c6ccccc6n2c5c31)C(=O)NC4 | 85% | 68% | 13% | 8% | 12% | 8% | 96% | 77% | 1% | 2%
N#CCCc1ccc2c(c1)-c1[nH]c3ccc([N+](=O)[O-])cc3c1CC(=O)N2 | 9% | 6% |  |  |  | 79% |  |  | 10% | 6%
CCN(CC)C(=O)c1ccc(Nc2nc(OCC3CCCCC3)c3nc[nH]c3n2)cc1 |  | 34% | 100% | 69% | 64% | 23% | 66% | 15% | 36% | 5%
Nc1cccc(-c2cc3c(Oc4cccc(O)c4)ncnc3[nH]2)c1 | 95% | 84% | 98% | 117% | 90% | 68% |  |  | 73% | 74%
CC(C)n1cnc2/c(=N/c3cccc(Cl)c3)nc(NCCO)[nH]c21 | 85% | 82% | 62% | 50% | 57% | 37% | 61% | 19% | 61% | 58%
COc1cc2ncnc(Nc3ccc(NC(=O)c4ccccc4)cc3)c2cc1OC |  | 90% |  | 95% | 106% | 101% |  | 99% |  | 98%
Cc1nc2cc3nc(-c4cccs4)cnc3cc2n1C | 105% | 100% | 129% | 101% | 101% |  | 117% | 88% | 105% | 94%
c1ccc(-c2n[nH]cc2-c2ccnc3ccccc23)nc1 | 96% | 87% |  |  | 89% | 108% | 109% | 94% |  | 
Cc1cncc2cccc(S(=O)(=O)N3CCCN(C(=O)CN)C[C@H]3C)c12 | 89% | 80% | 126% | 54% | 66% | 37% |  | 77% | 87% | 75%
N#Cc1cnc2cnc(NCc3cccnc3)cc2c1Nc1ccc(F)c(Cl)c1 |  |  |  |  | 5% | 2% | 119% | 99% | 93% | 91%
CC[n+]1c(/C=C/N(C)c2ccccc2)n(-c2ccccc2)c2ccc(-c3nc4ccccc4s3)cc21 | 98% | 83% | 139% | 99% | 108% | 96% | 107% | 82% | 103% | 73%
O=C1Nc2ccc(Br)cc2/C1=C\c1cc2c([nH]1)CCCC2 | 98% |  | 111% | 105% |  | 99% | 101% | 80% | 60% | 75%
Oc1ccc(Nc2nc(-c3ccc(Cl)cc3)cs2)cc1 | 111% | 129% | 97% | 107% | 109% | 94% | 110% | 97% | 78% | 87%
CCOc1cc2ncnc(Nc3cccc(Br)c3)c2cc1OCC | 84% | 72% | 117% | 101% | 105% | 88% | 113% | 76% | 83% | 61%
c1ccc(-c2n[nH]c3c2oc2ccccc23)cc1 | 98% | 115% |  | 74% | 95% | 70% |  |  | 88% | 58%
c1ccc2c(-c3ccncc3)c[nH]c2c1 | 94% | 60% |  |  | 80% | 54% | 102% | 80% | 89% | 97%
COc1cc2ncc(-c3ccccc3)nc2cc1OC | 98% | 79% |  |  | 83% | 88% | 134% | 92% |  | 
Cc1cc(Nc2nc(-c3ccccc3)nc3ccccc23)n[nH]1 | 96% | 99% | 72% | 39% | 59% | 14% | 46% | 16% | 48% | 6%
